Where two headings read alike, the source gives them in different places.
Tests used:
DCAMKL2 = test system: T1, DCAMKL2; settings: concentration: 1 μM, replicates: in singlicate; n = 1
T1 construct: gene DCLK2

DCAMKL3 = test system: T2, DCAMKL3; settings: concentration: 1 μM, replicates: in singlicate; n = 1
T2 construct: gene DCLK3

DDR1 = settings: concentration: 1 μM, replicates: in singlicate; n = 1
DDR2 = settings: concentration: 1 μM, replicates: in singlicate; n = 1
DLK = test system: T3, DLK; settings: concentration: 1 μM, replicates: in singlicate; n = 1
T3 construct: gene MAP3K12

DMPK2 = test system: T4, DMPK2; settings: n = 1
T4 construct: gene CDC42BPG

DMPK = settings: concentration: 1 μM, replicates: in singlicate; n = 1
DRAK1 = test system: T5, DRAK1; settings: concentration: 1 μM, replicates: in singlicate; n = 1
T5 construct: gene STK17A

DRAK2 = test system: T6, DRAK2; settings: concentration: 1 μM, replicates: in singlicate; n = 1
T6 construct: gene STK17B

DYRK1A = settings: concentration: 1 μM, replicates: in singlicate; n = 1
DYRK1B = settings: concentration: 1 μM, replicates: in singlicate; n = 1
DYRK2 = settings: concentration: 1 μM, replicates: in singlicate; n = 1
EGFR = settings: concentration: 1 μM, replicates: in singlicate; n = 1
EIF2AK1 = settings: concentration: 1 μM, replicates: in singlicate; n = 1
EPHA1 = settings: concentration: 1 μM, replicates: in singlicate; n = 1
EPHA2 = settings: concentration: 1 μM, replicates: in singlicate; n = 1
EPHA3 = settings: concentration: 1 μM, replicates: in singlicate; n = 1
EPHA4 = settings: concentration: 1 μM, replicates: in singlicate; n = 1
EPHA5 = settings: concentration: 1 μM, replicates: in singlicate; n = 1
EPHA6 = settings: concentration: 1 μM, replicates: in singlicate; n = 1
[1] = concentration: 1 μM, replicates: in singlicate
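Further: KINOMEscan kinase panel screen.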

COC(=O)Nc1nc2cc(Oc3ccc(NC(=O)Nc4cc(C(F)(F)F)ccc4F)cn3)ccc2[nH]1.Cl.Cl [GW681170]
%Inh (DCAMKL2): 15% | %Inh (DCAMKL3): 3% | %Inh (DDR1): 100% | %Inh (DDR2): 97.1% | %Inh (DLK): 35% | %Inh (DMPK2; [1]): 0% | %Inh (DMPK): 0% | %Inh (DRAK1): 16% | %Inh (DRAK2): 0% | %Inh (DYRK1A): 0% | %Inh (DYRK1B): 12% | %Inh (DYRK2): 0% | %Inh (EGFR): 12% | %Inh (EIF2AK1): 5% | %Inh (EPHA1): 64% | %Inh (EPHA2): 92.3% | %Inh (EPHA3): 47% | %Inh (EPHA4): 81% | %Inh (EPHA5): 43% | %Inh (EPHA6): 91%

COc1cccc(C(=O)Nc2cccc(Oc3ccc4nc(NC(=O)C5CC5)cn4n3)c2)c1
%Inh (DCAMKL2): 17% | %Inh (DCAMKL3): 49% | %Inh (DDR1): 100% | %Inh (DDR2): 99.7% | %Inh (DLK): 18% | %Inh (DMPK2; [1]): 27% | %Inh (DMPK): 0% | %Inh (DRAK1): 0% | %Inh (DRAK2): 24% | %Inh (DYRK1A): 0% | %Inh (DYRK1B): 19% | %Inh (DYRK2): 9% | %Inh (EGFR): 78% | %Inh (EIF2AK1): 0% | %Inh (EPHA1): 42% | %Inh (EPHA2): 98.7% | %Inh (EPHA3): 62% | %Inh (EPHA4): 79% | %Inh (EPHA5): 57% | %Inh (EPHA6): 68%

COc1cccc(-c2ccc3c(NC(=O)C4CC4)n[nH]c3n2)c1 [SB-710903]
%Inh (DCAMKL2): 0% | %Inh (DCAMKL3): 6% | %Inh (DDR1): 0% | %Inh (DDR2): 52% | %Inh (DLK): 72% | %Inh (DMPK2; [1]): 0% | %Inh (DMPK): 0% | %Inh (DRAK1): 2% | %Inh (DRAK2): 4% | %Inh (DYRK1A): 52% | %Inh (DYRK1B): 0% | %Inh (DYRK2): 73% | %Inh (EGFR): 20% | %Inh (EIF2AK1): 5% | %Inh (EPHA1): 20% | %Inh (EPHA2): 0% | %Inh (EPHA3): 0% | %Inh (EPHA4): 20% | %Inh (EPHA5): 0% | %Inh (EPHA6): 23%

COc1cc(Nc2nccc(N3CCC(NC(=O)c4cc5ccccc5s4)C3)n2)cc(OC)c1OC (centres unmarked) [GSK1379760]
%Inh (DCAMKL2): 14% | %Inh (DCAMKL3): 0% | %Inh (DDR1): 0% | %Inh (DDR2): 39% | %Inh (DLK): 31% | %Inh (DMPK2; [1]): 5% | %Inh (DMPK): 0% | %Inh (DRAK1): 0% | %Inh (DRAK2): 0% | %Inh (DYRK1A): 0% | %Inh (DYRK1B): 33% | %Inh (DYRK2): 19% | %Inh (EGFR): 45% | %Inh (EIF2AK1): 0% | %Inh (EPHA1): 3% | %Inh (EPHA2): 9% | %Inh (EPHA3): 0% | %Inh (EPHA4): 7% | %Inh (EPHA5): 0% | %Inh (EPHA6): 5%

CSc1cccc2c(-c3ccncn3)c(-c3ccc(F)cc3)nn12 [GW514786]
%Inh (DCAMKL2): 20% | %Inh (DCAMKL3): 0% | %Inh (DDR1): 78% | %Inh (DDR2): 63% | %Inh (DLK): 24% | %Inh (DMPK2; [1]): 59% | %Inh (DMPK): 13% | %Inh (DRAK1): 0% | %Inh (DRAK2): 0% | %Inh (DYRK1A): 18% | %Inh (DYRK1B): 0% | %Inh (DYRK2): 12% | %Inh (EGFR): 70% | %Inh (EIF2AK1): 0% | %Inh (EPHA1): 18% | %Inh (EPHA2): 7% | %Inh (EPHA3): 0% | %Inh (EPHA4): 0% | %Inh (EPHA5): 0% | %Inh (EPHA6): 0%

CCn1c(-c2nonc2N)nc2c(C#CC(C)(C)O)ncc(OCCCCN)c21.O=C(O)C(F)(F)F.O=C(O)C(F)(F)F [GSK507274]
%Inh (DCAMKL2): 34% | %Inh (DCAMKL3): 98.7% | %Inh (DDR1): 0% | %Inh (DDR2): 0% | %Inh (DLK): 1% | %Inh (DMPK2; 1 µM): 0% | %Inh (DMPK): 0% | %Inh (DRAK1): 0% | %Inh (DRAK2): 2% | %Inh (DYRK1A): 25% | %Inh (DYRK1B): 0% | %Inh (DYRK2): 8% | %Inh (EGFR): 9% | %Inh (EIF2AK1): 27% | %Inh (EPHA1): 20% | %Inh (EPHA2): 43% | %Inh (EPHA3): 38% | %Inh (EPHA4): 8% | %Inh (EPHA5): 0% | %Inh (EPHA6): 20%

Cn1cc(-c2ccc3c(c2)CCN3C(=O)Cc2cccc(Cl)c2)c2c(N)ncnc21 [GSK2606590]
%Inh (DCAMKL2): 19% | %Inh (DCAMKL3): 0% | %Inh (DDR1): 99.5% | %Inh (DDR2): 57% | %Inh (DLK): 51% | %Inh (DMPK2; [1]): 53% | %Inh (DMPK): 0% | %Inh (DRAK1): 0% | %Inh (DRAK2): 0% | %Inh (DYRK1A): 11% | %Inh (DYRK1B): 0% | %Inh (DYRK2): 5% | %Inh (EGFR): 2% | %Inh (EIF2AK1): 89% | %Inh (EPHA1): 11% | %Inh (EPHA2): 10% | %Inh (EPHA3): 0% | %Inh (EPHA4): 0% | %Inh (EPHA5): 0% | %Inh (EPHA6): 17%

c1ccc(-c2n[nH]cc2Nc2ccnc3ccccc23)nc1 [GW694077]
%Inh (DCAMKL2): 0% | %Inh (DCAMKL3): 12% | %Inh (DDR1): 0% | %Inh (DDR2): 10% | %Inh (DLK): 74% | %Inh (DMPK2; [1]): 0% | %Inh (DMPK): 0% | %Inh (DRAK1): 99.4% | %Inh (DRAK2): 0% | %Inh (DYRK1A): 99.9% | %Inh (DYRK1B): 100% | %Inh (DYRK2): 90% | %Inh (EGFR): 15% | %Inh (EIF2AK1): 0% | %Inh (EPHA1): 0% | %Inh (EPHA2): 0% | %Inh (EPHA3): 0% | %Inh (EPHA4): 4% | %Inh (EPHA5): 0% | %Inh (EPHA6): 0%

CNC(=O)c1ccccc1Nc1nc(Nc2ccc(N3CCOCC3)cc2)ncc1Cl.Cl [GSK1576028]
%Inh (DCAMKL2): 31% | %Inh (DCAMKL3): 81% | %Inh (DDR1): 95.1% | %Inh (DDR2): 73% | %Inh (DLK): 95% | %Inh (DMPK2; [1]): 25% | %Inh (DMPK): 81% | %Inh (DRAK1): 95.1% | %Inh (DRAK2): 60% | %Inh (DYRK1A): 94.4% | %Inh (DYRK1B): 100% | %Inh (DYRK2): 99.1% | %Inh (EGFR): 98.8% | %Inh (EIF2AK1): 0% | %Inh (EPHA1): 90.8% | %Inh (EPHA2): 53% | %Inh (EPHA3): 76% | %Inh (EPHA4): 29% | %Inh (EPHA5): 0% | %Inh (EPHA6): 65%

c1ccc(-c2cnc3nccnn23)cc1 [AH20685]
%Inh (DCAMKL2): 27% | %Inh (DCAMKL3): 0% | %Inh (DDR1): 0% | %Inh (DDR2): 24% | %Inh (DLK): 20% | %Inh (DMPK2; [1]): 0% | %Inh (DMPK): 0% | %Inh (DRAK1): 0% | %Inh (DRAK2): 0% | %Inh (DYRK1A): 42% | %Inh (DYRK1B): 5% | %Inh (DYRK2): 3% | %Inh (EGFR): 14% | %Inh (EIF2AK1): 0% | %Inh (EPHA1): 0% | %Inh (EPHA2): 11% | %Inh (EPHA3): 0% | %Inh (EPHA4): 0% | %Inh (EPHA5): 0% | %Inh (EPHA6): 0%
